Several values for one entry are separate records, joined by “and”; a condition that tells them apart may be missing. Equal values may be shown once. Inconclusive results are not listed. Where a call stands in place of a potency, no number is given. Some structures have more than one record in an assay (separate samples or runs), and their calls can disagree. Activity calls are given as the source filed them. Calls come from the whole dose curve; as a rule, active = well fitted cell-killing curve with a large enough effect in the repeat runs; inconclusive = weak or mixed curves; inactive = flat fitted curve, though single readings scatter.
Potency is the fitted concentration of half-maximal effect.

A short description of this test: qHTS RealTime-Glo MT Cell Viability Assay in HepG2 cells - 16 hour (AID 1224885). Note: nearly all actives have a fitted effect of over 50% in size. Particulars: RealTime-Glo luminescence; series mostly up to 76.8 µM. The essentials: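 Luminescence read-out: viable HepG2 cells reduce a prosubstrate to a NanoLuc substrate, giving a signal proportional to live cell number. Reads taken at 0, 8, 16, 24, 32 and 40 h of compound exposure at 37 C.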
Turning to `CCCCCCCCCCCCCCCCCCn1cc[n+](C)c1`, the Potency was 43.4 µM (active).

For `COC[C@H](C)N(C(=O)CCl)c1c(C)csc1C`, the Potency entry is “inactive”.

For the compound `C[C@H]1CC[C@@H]2[C@@H](C)[C@H]3[C@H](C[C@H]4[C@@H]5CC=C6CC(O[C@@H]7O[C@H](CO)[C@H](O)[C@H](O[C@@H]8O[C@H](CO)[C@@H](O)[C@H](O)[C@H]8O)[C@H]7O[C@H]7O[C@@H](C)[C@H](O)[C@@H](O)[C@H]7O)CC[C@]6(C)[C@H]5CC[C@]34C)N2C1` (stereo partly drawn), the Potency was 50.6 µM (active). For the compound `Cc1cc(C)cc(OP(=O)(Oc2cc(C)cc(C)c2)Oc2cc(C)cc(C)c2)c1`, the Potency entry was “inactive”. With `Cc1ccc(C(=O)Cl)cc1` the entry was “inactive”; with `COP(N)(=S)OC`, “inactive”; with `NNC(=O)c1ccccc1`, “inactive”.

In the case of `CCN`, the Potency entry is “inactive”.

For the compound `N#Cc1ccccc1N`, the Potency result was “inactive”. The result for `CN(CCCC(O)c1cccnc1)N=O` (stereo not drawn) reads “inactive”; that for `S=C=Nc1cccc2ccccc12`, “inactive”.

For `O=C(CCCN1CCC2(CC1)C(=O)NCN2c1ccccc1)c1ccc(F)cc1`, the Potency entry is “inactive”. As for `CC(C)(C)OO`, the Potency result was “inactive”. Regarding `C[C@]12CC[C@@H]3c4ccc(OC(=O)N(CCCl)CCCl)cc4CC[C@H]3[C@@H]1CC[C@@H]2O`, the Potency result is “inactive”. With `ClCCN1CCOCC1` the entry was “inactive”; with `[Hg+2].[I-].[I-]`, 11 µM (active); with `Cl/C=C\CCl`, “inactive”. The result for `CC(O)C#N` (stereo not drawn) reads “inactive”; that for `c1ccc(OCC2CO2)cc1` (stereo not drawn), “inactive”; that for `ClC1=C(Cl)[C@]2(Cl)[C@@H]3[C@@H]4C[C@@H]([C@H]5O[C@@H]45)[C@@H]3[C@@]1(Cl)C2(Cl)Cl`, 43.6 µM (active). The result for `CCOCCOC(C)=O` reads “inactive”. On to `CCC[CH2][Sn]([CH2]CCC)([CH2]CCC)[O]C(=O)c1ccccc1`, for which the Potency is 0.616 µM (active).

Regarding `CCCCCCCCCCBr`, the Potency entry is “inactive”. On to `Oc1ccc(I)cc1`, for which the Potency entry was “inactive”. For `O=c1[nH]c2ccccc2n1CCCN1CCC(n2c(=O)[nH]c3cc(Cl)ccc32)CC1`, the Potency result was “inactive”. The result for `Cc1cc(Cl)ccc1O[C@H](C)C(=O)O` reads “inactive”.

Take `CCCCCCCCCCCCCN1CC(C)OC(C)C1` (stereo not drawn): the Potency entry is “inactive”. Regarding `O=c1ssc(Cl)c1Cl`, the Potency is 21.9 µM (active). As for `C[C@@H](Oc1ccc(Cl)cc1Cl)C(=O)O`, the Potency result is “inactive”. With `COP(=O)(CCC(=O)NCO)OC`, the Potency result is “inactive”. The result for `C=COCCCl` reads “inactive”; that for `CNC(C)Cc1ccc2c(c1)OCO2` (stereo not drawn), “inactive”.

Take `CCCSP(=O)(OCC)SCCC`: the Potency result is “inactive”. Take `CCS(=O)(=O)c1cccnc1S(=O)(=O)NC(=O)Nc1nc(OC)cc(OC)n1`: the Potency result is “inactive”.

Regarding `CCCCCCCCCCCCCCCC[N+](C)(C)C`, the Potency entry is “inactive and 54.9 µM (active) and 23.9 µM (active)”.

With `O=c1[nH]c2ccccc2n1C1CCN(CCCC(c2ccc(F)cc2)c2ccc(F)cc2)CC1`, the Potency is 49 µM (active) and inactive. On to `CCOP(=S)(OCC)SCS(=O)(=O)C(C)(C)C`, for which the Potency entry was “inactive”. The result for `CC(=O)Nc1ccc2c(c1)Cc1ccccc1-2` reads “inactive”.

For the origin of these results see PubChem BioAssay (Tox21).
